Results: PubChem BioAssay AID493231 (Broad Institute, 2011)
Results with a measured potency or affinity are listed apart. Values without a mark were called inactive. How the calls were made is not given here.

Target: Acyl-homoserine lactone acylase PvdQ (Pseudomonas aeruginosa (strain ATCC 15692 / DSM 22644 / CIP 104116 / JCM 14847 / LMG 12228 / 1C / PRS 101 / PAO1)) (UniProt Q9I194)
Assay: P. aeruginosa PvdQ acylase inhibitors, dose response, biochemical, fluorescence, plate reader and imaging, cherry-picks (AID 493231);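 further: 0% = neutral control wells and -100% = reference inhibitor wells; more negative values mean stronger inhibition of the acylase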
Settings: purified PvdQ acylase, fluorogenic substrate; series mostly up to 10 µM; activity change, negative = inhibition: at the top concentration

Sequence of Acyl-homoserine lactone acylase PvdQ (Pseudomonas aeruginosa (strain ATCC 15692 / DSM 22644 / CIP 104116 / JCM 14847 / LMG 12228 / 1C / PRS 101 / PAO1)) (Q9I194 whole entry, looked up): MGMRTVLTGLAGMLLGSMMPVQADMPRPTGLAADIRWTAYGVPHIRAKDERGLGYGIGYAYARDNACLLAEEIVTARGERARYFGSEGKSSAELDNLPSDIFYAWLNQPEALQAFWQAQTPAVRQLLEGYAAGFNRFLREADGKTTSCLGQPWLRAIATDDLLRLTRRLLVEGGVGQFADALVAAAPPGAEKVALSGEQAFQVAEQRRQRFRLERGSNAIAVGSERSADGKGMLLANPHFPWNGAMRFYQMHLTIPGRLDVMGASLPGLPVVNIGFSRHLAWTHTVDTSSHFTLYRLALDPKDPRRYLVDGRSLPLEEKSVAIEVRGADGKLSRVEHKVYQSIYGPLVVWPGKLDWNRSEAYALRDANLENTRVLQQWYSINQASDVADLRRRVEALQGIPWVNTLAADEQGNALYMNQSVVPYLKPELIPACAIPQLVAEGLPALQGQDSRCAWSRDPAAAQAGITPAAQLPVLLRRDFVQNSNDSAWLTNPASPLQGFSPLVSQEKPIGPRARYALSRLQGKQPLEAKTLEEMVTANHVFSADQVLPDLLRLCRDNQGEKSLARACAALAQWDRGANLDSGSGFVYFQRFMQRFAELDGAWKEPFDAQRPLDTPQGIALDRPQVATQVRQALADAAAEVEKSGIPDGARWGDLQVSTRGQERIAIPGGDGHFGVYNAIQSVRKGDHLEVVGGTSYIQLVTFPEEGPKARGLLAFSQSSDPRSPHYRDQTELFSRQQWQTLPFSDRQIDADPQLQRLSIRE

SMILES | activity change, negative = inhibition [unspecified]
CC1(C)CC2(CCO1)NCCN1C(=O)CSC12 (stereo not drawn) | 10.7
Cc1cc(N(CCCl)CCCl)ccc1C=NNC(=O)c1cccnc1 | -1.65
O=[N+]([O-])c1ccc2c(c1)Cc1cc(O)ccc1-2 | -7.24
